BLM inh – Bloom syndrome helicase (human) inhibition. P54132. recombinant BLM DNA unwinding, fluorescence dequenching. Potency, µM (highest dose often 56.1 µM), for the others: at the top dose activity change, negative = inhibition, actives largely listed as inhibitors. 350,000 compounds, 0.2% hits. AID 2528;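 note: plate controls were vehicle for no effect and no enzyme for full effect; nearly all actives have a fitted effect of over 35% in size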
APE1 inh – APE1 (human) endonuclease inhibition. recombinant APE1, TAMRA/BHQ-2 abasic DNA cleavage fluorescence. Potency, µM (top dose mostly 65.8 µM), without a hit: at the highest dose activity change, negative = inhibition, usual class: inhibitors. 350,000 compounds, 0.35% hits;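 note: plate controls were vehicle for no effect and reference inhibitor for full effect; nearly all actives have a fitted effect of over 55% in size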
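Quantitative HTS: incision of a TAMRA/BHQ-2 double-stranded substrate bearing a tetrahydrofuran abasic site by 0.75 nM APE1 raises fluorescence. Substrate 50 nM final, added after 15 min compound preincubation at room temperature; progress as third-minus-first kinetic read difference.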
FEN1 inh – inhibitors of human flap endonuclease 1; P39748; Recombinant FEN1 flap cleavage, fluorescence, 15 min; Potency, µM (top dose mostly 114 µM), inactives show top-dose activity change, negative = inhibition, usual class: inhibitors; 390,000 compounds, 0.35% hits; AID 588795; note: nearly all actives have a fitted effect of over 65% in size
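Quantitative HTS format: each compound was titrated, incubated with 10 nM nuclease for 15 min at room temperature, then challenged with flap substrate at 50 nM final. Signal change over 15 min gave concentration–effect curves.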
RECQ1 inh-1 – inhibitors of human RECQ1 DNA helicase. Potency, µM (series often up to 57.3 µM), for the others: at the highest dose activity, negative = inhibition, most hits filed as inhibitors. RECQ1 DNA unwinding, red fluorescence kinetic read. 240,000 compounds, 0.54% hits. P46063;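 note: plate controls were vehicle for no effect and no enzyme for full effect; nearly all actives have a fitted effect of over 30% in size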
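RECQ1T1 50 nM; forked duplex (20 bp + 30-nt ss tails) 200 nM, ATP 2 mM final; pH 8.0, 2 mM MgCl2, 2.5 ug/ml poly(dI-dC); 15 min compound preincubation; discontinuous kinetic read over 2 h at RT.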
TDP1 inh – TDP1 (human) enzyme inhibition; Q9NUW8; recombinant TDP1, AlphaScreen DNA substrate cleavage; Potency, µM (doses to about 130 µM), for the others: at the top dose activity change, negative = inhibition, usual class: inhibitors; 350,000 compounds, 0.28% hits; AID 485290; note: nearly all actives have a fitted effect of over 40% in size
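E. coli-derived human Tdp1, 1 nM final. Cpd preinc 15 min RT; substrate 15 nM final, 5 min RT; AS bead mix 10 ug/ml final, 10 min RT. Signal loss = tyrosine-FITC cleavage. No-enzyme wells = max signal.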
RECQ1 conf – confirmation of human RECQ1 helicase inhibitors. shares compounds with RECQ1 inh-1. RECQ1 helicase DNA unwinding, fluorescence. Potency, µM (series often up to 229 µM), inactives show at the top dose activity change, negative = inhibition, hits mostly inhibitors. 610 compounds, 28% hits; note: nearly all actives have a fitted effect of over 45% in size
RECQ1 ADP FP – ADP displacement flagged in RECQ1 inhibitor counter-screen. shares compounds with RECQ1 inh-1. ADP fluorescence polarization displacement counterscreen. Potency, µM (highest dose often 228 µM), inactives show at the top dose activity change, negative = inhibition, hits mostly inhibitors. 530 compounds, 27% hits; note: nearly all actives have a fitted effect of over 45% in size
RECQ1 inh-2 – RECQ1 helicase inhibition confirmed, round 2; AID 504841; 1,100 compounds, 15% hits; recombinant RECQ1 DNA unwinding, red fluorescence; Potency, µM (top dose mostly 119 µM), without a hit: top-dose activity, negative = inhibition, usual class: inhibitors; shares compounds with RECQ1 inh-1; note: nearly all actives have a fitted effect of over 50% in size
* = called active by the depositor; i = inactive; ? = inconclusive; . = not tested or not shown; [ ] = remark or other dose. Hits are enriched below; roughly 0.92% of the tested compounds scored in any of these assays. Calls come from the whole dose curve; as a rule, active = well fitted curve in the direction sought with a large enough effect; inconclusive = small, poorly fitted or top-dose-only effect, or another doubt; inactive = no such curve, though single readings can be large; an effect the other way counts as inactive or inconclusive. Unless noted, % is set by controls: 0 for no effect and ±100 for the full control effect; potency is the fitted concentration of half-maximal effect.

SMILES | BLM inh | APE1 inh | FEN1 inh | RECQ1 inh-1 | TDP1 inh | RECQ1 conf | RECQ1 ADP FP | RECQ1 inh-2
O=C1/C(=C\c2ccc(O)c(O)c2)Oc2cc(O)ccc21 | -8% | ? | . | 20µM* | 17% | . | . | 56µM*
COc1ccc2c(c1)CCc1c(C(=O)Nc3c(C)nn(Cc4ccc(Cl)c(Cl)c4)c3C)noc1-2 | -12% | . | -33% | . | 6% | . | . | .
Cc1cc(C)n(CCc2nc(-c3ccco3)cs2)n1 | ? | ? | -28% | 35µM* | . | . | . | ?
O=C(CN1CCN(c2ccc(O)cc2)CC1)Nc1ccc2c(c1)OCCO2 | -3% | ? | -8% | ? | 1% | . | . | -11%
Cc1cc(C)c(S(=O)(=O)NCc2ccc3c(c2)cc(C)n3C)c(C)c1 | -15% | -3% | ? | ? | 11% | . | . | 56µM*
CCCCCCCCCC(=O)O | . | 24% | -9% | -1% | 2% | . | . | .
CC(C)n1c(=S)[nH]c2scc(-c3cccs3)c2c1=O | 7% | ? | -7% | 28µM* | 5% | . | . | ?
O=C(O)c1ccc(NC(CSCc2ccc(F)cc2)C(=O)O)c([N+](=O)[O-])c1 (configuration not stated) | 1% | -2% | 2% | 7% | 7% | 23% | -6% | .
CCC(C(=O)Nc1cc(-c2nc3cccnc3s2)ccc1C)c1ccccc1 (configuration not stated) | -10% | . | ? | . | 4% | . | . | .
COc1cc(OC)c(NC(=O)N2CC=C(c3c[nH]c4ccccc34)CC2)cc1Cl | -10% | . | 4% | . | 6% | . | . | .
OC[C@@H]1O[C@H](O)[C@H](O)[C@@H](O)[C@@H]1O | 0% | 23% | . | 5% | 13% | . | . | .
Cc1ccc(C(=O)NCC(=O)OC(C(=O)Nc2cc(C(F)(F)F)ccc2Cl)c2ccccc2)cc1 (configuration not stated) | . | . | . | . | -1% | . | . | .
CC(=O)OC1CCC2(C)C(COc3ccc4ccc(=O)oc4c3)C(C)(O)CCC2C1(C)C (configuration not stated) | -11% | 11% | 4% | ? | -1% | . | . | -23%
CCOC(=O)c1c(N2C(=O)Nc3cc(Cl)c(Cl)cc3N2O)sc2c1CCCCC2 | -8% | -10% | ? | ? | 3% | . | . | 20µM*
O=C1C(=Cc2ccc(Br)o2)C(=O)c2ccccc21 | -2% | 8.9µM* | 14µM* | 8.9µM* | ? | ? | . | .
NC(=O)c1sc2nc(-c3ccco3)ccc2c1N | -7% | ? | ? | 11µM* | ? | . | . | -17%
COc1ccc(-c2cc(C(=O)Nc3cc(C)on3)no2)cc1 | 5% | 0% | -12% | -1% | -6% | . | . | .
NS(=O)(=O)c1ccc(CCNC(=O)CSc2nc3ccsc3c(=O)n2CCCCCC(=O)O)cc1 | -8% | 13% | 12% | -1% | 5% | 14% | -8% | .
CN(C)C(=O)c1ccc(-c2cncnc2NCc2ccccc2)cc1 | -2% | -4% | . | 0% | . | . | . | .
C/C(=N\N=C(c1ccccc1)c1ccccc1)c1cccs1 | -9% | -1% | 7% | 18µM* | 4% | -4%[114 µM] | -9%[91.9 µM] | .
Nc1c(C(=O)Nc2ccccc2F)sc2nc(-c3cccnc3)ccc12 | -6% | 13% | 1% | 32µM* | -2% | . | . | -15%
COC/C=C/C1=CC2=CC(=O)C(C)(OC(=O)C3CCCC3)C(=O)C2=CO1 (configuration not stated) | 3% | ? | 40µM* | ? | -1% | . | . | ?

Compound activity (PubChem)
